FXIIa inh mix – blocks human factor XIIa in pooled compound mixtures | P00748 | purified FXIIa, fluorogenic substrate | inhibition, % at 5 µM | 62,000 tested, 0.2% active;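 further: 0% = enzyme without compound and 100% = no enzyme blank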
HePTP inh – blocks human HePTP tyrosine phosphatase. P35236. recombinant HePTP phosphatase activity, OD absorbance. inhibition, % at 20 µM. 110,000 tested, 0.64% active. AID 521; in the data active means inhibition above about 50%;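 further: plate controls were vehicle for no effect and reference inhibitor for full effect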
FXIa inh mix – inhibitors of human coagulation factor XIa, pooled mixtures; AID 680; P03951; 62,000 tested, 0.19% active; purified FXIa, fluorogenic substrate; inhibition, % at 5 µM;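 further: each value is inhibition by a whole ten-compound pool holding the compound; 0% = enzyme with no mixture and 100% = wells lacking enzyme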
Target sequence (P03951 19-387 limits assumed): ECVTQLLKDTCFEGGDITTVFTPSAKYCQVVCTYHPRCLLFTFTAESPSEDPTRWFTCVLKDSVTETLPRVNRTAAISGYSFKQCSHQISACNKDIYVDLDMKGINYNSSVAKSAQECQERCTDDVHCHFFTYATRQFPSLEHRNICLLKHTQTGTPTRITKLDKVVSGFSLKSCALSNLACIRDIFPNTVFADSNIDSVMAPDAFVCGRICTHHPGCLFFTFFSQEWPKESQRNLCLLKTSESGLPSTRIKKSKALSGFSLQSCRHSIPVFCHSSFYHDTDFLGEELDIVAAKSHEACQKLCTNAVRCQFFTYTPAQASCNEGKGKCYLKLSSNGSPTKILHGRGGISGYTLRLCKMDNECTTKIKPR
Target sequence (P03951 388-625 limits assumed): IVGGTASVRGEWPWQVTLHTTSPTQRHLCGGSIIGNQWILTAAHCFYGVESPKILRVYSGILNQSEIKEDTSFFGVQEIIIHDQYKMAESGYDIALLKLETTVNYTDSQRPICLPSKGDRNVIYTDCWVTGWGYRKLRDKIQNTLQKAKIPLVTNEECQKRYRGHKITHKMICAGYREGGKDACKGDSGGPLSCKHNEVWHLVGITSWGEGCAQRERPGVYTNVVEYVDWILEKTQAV
D1 allo mod – D1 dopamine receptor (human) allosteric modulation | 58,000 tested, 5.9% active | B-score at 10 µM | P21728 | HEK293 D1, CRE-luciferase, dopamine EC30 potentiation; actives deviate in either direction;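 active means luminescence count or its row- and column-corrected plate score outside the 99.7% band of the plate's sample wells, on either side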
TNAP act mid DEA – activates human TNAP at intermediate phosphate acceptor concentration | purified TNAP, CDP-star luminescence, 100 mM DEA, 30 min; stronger effect = higher value; scale: 0 levamisole-inhibited, 1 vehicle-only enzyme | AID 813 | activation factor at 20 µM | P05186 | 64,000 tested, under 10 active;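 active means activation factor of at least 2 at 20 µM, relative to controls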
Candida biofilm – kills Candida albicans biofilms. 85,000 tested, 0.14% active. inhibition, % at 6 µM. C. albicans biofilm + clotrimazole, Alamar Blue. AID 834;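 active means inhibition above 20%; inactive means inhibition below 20%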;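 further: preformed 24 hr biofilms exposed to compound for 48 hr; 0% = biofilm without compound and 100% = blank killed by clotrimazole plus chlorhexidine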
D1 mod confirm – confirmation of human D1 dopamine receptor allosteric modulators; shares compounds with D1 allo mod; HEK293 D1 CRE-luciferase, dopamine EC30 potentiation; stronger effect = higher value; luminescence at 10 µM; 2,200 tested, 88% active;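 active means luminescence in either of two replicates above the same-plate mean plus 3 SD of the low-dose dopamine control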
D1 ag no DA – activates D1 CRE-luciferase signal without dopamine present | HEK293 D1 CRE-luciferase, luminescence, no dopamine; stronger effect = higher value | shares compounds with D1 allo mod | 1,900 tested, 0.8% active | luminescence at 10 µM; in the data active means luminescence above about 3900
Isoprot counter – isoproterenol response counter-screen activity for D1 modulators. shares compounds with D1 allo mod. HEK293 D1 CRE-luciferase, isoproterenol EC30 counter-screen; stronger effect = higher value. luminescence at 10 µM. 2,200 tested, 63% active;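 active means luminescence in either replicate above plate mean of wells with a partly effective reference agonist dose plus 3 SD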;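 further: isoproterenol raises cAMP through native beta-adrenoceptor Gs so signal bypasses D1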
* marks the source's active call; other numbers are inactive results; x = no result given. The sample as a whole holds a higher share of hits than the screen did. Unless noted, no stated cut-off is given here; in the data, active means inhibition above about 20% (passing the limit was not always enough); inactive means the rest.

SMILES	FXIIa inh mix	HePTP inh	FXIa inh mix	D1 allo mod	TNAP act mid DEA	Candida biofilm	D1 mod confirm	D1 ag no DA	Isoprot counter
COCCn1c(NCc2ccccc2)nc2c1c(=O)[nH]c(=O)n2C	2	-7	6	2	1	7	x	x	x
CCn1nc(NC(=O)c2ccncc2)c2cc3ccccc3nc21	-22	3	-10	11*	0.9	4	15352*	1464	4132*
CC(C)Sc1oc(-c2ccco2)nc1S(=O)(=O)c1ccccc1	x	x	x	6.5*	x	x	19332*	1752	3968*
N#Cc1nc(-c2ccccc2)oc1N1CCCCC1	-6	-1	-17	2	0.9	2	x	x	x
CC(C)Sc1nc2c(c(=O)[nH]c(=O)n2C)n1CCc1ccccc1	5	10	-1	26*	1	9	24288*	1728	4184*
COC(=O)c1ccc(Cn2cnc3c(sc4nc(N5CCOCC5)c5c(c43)CCCC5)c2=O)o1	x	7	x	6.8*	0.9	-2	8596*	1424	4112*
C=CCn1c(SCc2ccc(Cl)cc2)nc2c1c(=O)[nH]c(=O)n2C	11	8	-9	2.9*	0.9	6	8180*	1824	3348*
COC(=O)c1c(NC(=O)Cc2cccs2)sc(C)c1C	5	9	4	15*	0.9	-2	11876*	1564	3888*
COc1cccc(C(=O)OCCN2C(=O)c3ccccc3C2=O)c1OC	5	-4	6	3.1*	1	4	5788*	1588	3180*
Cc1ccc(C(O)(C(=O)N=c2ccccn2O)c2ccc(C)cc2)cc1	x	-4	x	x	x	x	x	x	x
COc1ccc(C(NS(=O)(=O)c2ccc3ccccc3c2)c2ccccc2)cc1 (stereo unspecified)	x	10	x	x	x	x	x	x	x
COc1ccc(N2CCN(Cc3nc(N)nc(N4CCCc5ccccc54)n3)CC2)cc1	-3	0	-7	5.7*	0.9	7	13244*	1624	3232*
c1ccc(OCCOc2ccccc2-c2nnco2)cc1	4	4	2	4.4*	0.9	7	6588	1756	2716
CCOc1ccc(C2=Nn3c(nnc3-c3cccnc3)SC2)cc1	x	7	x	x	0.9	5	x	x	x
CC1CC(C)CN(C(=O)CCNS(=O)(=O)c2cccs2)C1 (stereo unspecified)	x	x	x	x	x	4	x	x	x
Cc1ccc([N+](=O)[O-])cc1NC(=O)COc1cccc(Cl)c1	x	23	x	x	x	x	x	x	x
CC1=C(C(=O)OCc2ccccc2)C(c2ccc(F)c(F)c2)C2=C(CC(C)(C)CC2=O)N1 (stereo unspecified)	x	-4	x	x	x	x	x	x	x
COc1nc(NCc2ccco2)nc(N2CCC(C)CC2)n1	16	4	7	10*	0.9	3	15736*	1680	4404*
CCSc1nc(N)c2c(C)c(C)sc2n1	x	x	x	x	x	8	x	x	x
N#CC1=C(C2CC2)CC(c2ccccc2)C(C#N)=C1N (stereo unspecified)	6	4	2	-2	0.9	6	x	x	x
CCSc1nc2c(c(=O)n1Cc1ccccc1)SC(C)C2 (stereo unspecified)	x	x	x	3.4*	x	4	11532*	1552	3528
COC(=O)CSc1nc(N)c(NC(=O)c2ccc(OC)c(OC)c2)c(=O)[nH]1	x	x	x	x	x	1	x	x	x
Cc1cc(Br)c(-c2ccc(/C=C3/SC(=S)NC3=O)o2)cc1C	x	22	x	x	x	x	x	x	x
CCOC(=O)Nc1ccc2c(c1)N(C(=O)CCN1CCOCC1)c1ccccc1S2	4	6	4	4.8*	0.9	x	10492*	1592	3852*
COc1ccc(-n2c(SCC#N)nnc2-c2ccc(NS(=O)(=O)c3ccc(C)cc3)cc2)cc1	9	-10	4	9.9*	1	5	21068*	1748	5284*
O=C(Cn1cc2c(n1)CCCCC2)NCCCN1CCOCC1	11	-2	0	2.6*	0.9	0	5840	1452	2700
COCCNC(=O)CCCCCNS(=O)(=O)c1ccc(C)cc1	1	6	5	-0.87	1	5	x	x	x

Screening results deposited in PubChem BioAssay by several laboratories.
